Inconclusive results are not listed. Activity calls are given as the source filed them. Calls follow the shape of the dose curve; as a rule, active = well fitted cell-killing curve with a large enough effect; inconclusive = small, poorly fitted or top-dose-only effect, or effect the other way; inactive = no such curve, though single readings can be large or run the other way.
Potency is read from the fitted curve at half-maximal effect.

For the assay, the system named is HeLa. The assay can be described thus: Confirmatory qHTS for gynecologic anti-cancer compounds from libraries of approved drugs and bioactive compounds. Also: nearly all actives have a fitted effect of over 55% in size. The note with it: gynecologic cancer cell panel viability, ATPlite luminescence, 48 h; series mostly up to 57.6 µM. An outline of the steps:
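Viability is measured as ATP-dependent luciferase light using ATPlite, read 15 min after reagent addition at room temperature. Compounds, in DMSO, span 57.5 uM down to 0.977 nM over 11 threefold steps for 48 h.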
(In general: qHTS replaces the single test concentration by a dilution series.)
Take `C[C@H]1CCC/C=C/C2C[C@H](O)C[C@H]2[C@H](O)/C=C/C(=O)O1` (stereo partly drawn): the Potency is 172 nM (active).

As to `O=C(O)Cc1ccccc1`, the Potency result is “inactive”.

Consider `C=C(C)[C@H]1Cc2c(ccc3c2O[C@@H]2COc4cc(OC)c(OC)cc4[C@@H]2C3=O)O1`, for which the Potency was 243 nM (active). Under `C/C=C(/C)C(=O)O[C@H]1C(C)=C2[C@H]([C@@H]1OC(=O)CCCCCCC)[C@@](C)(OC(C)=O)C[C@H](OC(=O)CCC)[C@@]1(O)[C@H]2OC(=O)[C@@]1(C)O` stands 61.1 nM (active); under `C[C@]12CC[C@H]3[C@@H](CCC4=CC(=O)CC[C@@H]43)[C@@H]1CC[C@@H]2OC(=O)CCc1ccccc1`, 2730 nM (active). Next, `CCC(=O)O[C@H]1CC[C@H]2[C@@H]3CCC4=CC(=O)CC[C@]4(C)[C@H]3CC[C@]12C`: 4320 nM (active); `CCNC(=O)C[C@@H]1N=C(c2ccc(Cl)cc2)c2cc(OC)ccc2-n2c(C)nnc21`: 1530 nM (active); `Cc1sc2c(c1C)C(c1ccc(Cl)cc1)=NC(CC(=O)OC(C)(C)C)c1nnc(C)n1-2` (stereo not drawn): 769 nM (active).
